Assay results published in the supplement of paper PMC6555819.

Tests used:
Experiment in all cases: PBM binding z-score (relative to random genomic background probes); higher = stronger binding; sequences stand for … in GC…GCGATTGACAGCGTAGAATGAAGG
[1] = tested on: FXR:RXRa (NR concentration 270 nM, RXRa partner concentration 90 nM)
Procedure, shortened: (§1)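 Regression normalization was applied to scanned fluorescence from custom Agilent 4×180K protein-binding microarrays. Before scanning, arrays were incubated 1 h with ligand-free nuclear receptor dimers, and binding was detected with antibodies against each partner (one per run). Binding z-scores use the random background probes as reference.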

[2] = tested on: LXRa:RXRa (NR concentration 270 nM, RXRa partner concentration 90 nM)
Procedure, shortened: as §1

[3] = tested on: LXRa homodimer (NR concentration 270 nM)
Procedure, shortened: as §1

[4] = tested on: LXRb:RXRa (NR concentration 270 nM, RXRa partner concentration 90 nM)
Procedure, shortened: as §1

[5] = tested on: LXRb homodimer (NR concentration 270 nM)
Procedure, shortened: as §1

[6] = tested on: PPARa:RXRa (NR concentration 270 nM, RXRa partner concentration 90 nM)
Procedure, shortened: as §1

[7] = tested on: PPARg:RXRa (NR concentration 180 nM, RXRa partner concentration 90 nM)
Procedure, shortened: as §1

[8] = tested on: PPARg:RXRa 270nM:90nM, anti-RXR (NR concentration 270 nM, RXRa partner concentration 90 nM)
Procedure, shortened: as §1

[9] = tested on: PPARg:RXRa 30nM:10nM, anti-RXR (NR concentration 30 nM, RXRa partner concentration 10 nM)
Procedure, shortened: as §1

[10] = tested on: PPARg:RXRa 90nM:30nM, anti-RXR (NR concentration 90 nM, RXRa partner concentration 30 nM)
Procedure, shortened: as §1

[11] = tested on: PPARg:RXRa DBDmut IVT, anti-RXR (DBD mutation: RXRa K156A/R161A, NR concentration 270 nM, RXRa partner concentration 90 nM)
Procedure, shortened: as §1

[12] = tested on: PPARg:RXRa IVT, anti-PPARg (NR concentration 270 nM, RXRa partner concentration 90 nM)
Procedure, shortened: as §1

[13] = tested on: PPARg DBDmut:RXRa IVT, anti-PPARg (DBD mutation: PPARg1 K132A/R137A, NR concentration 270 nM, RXRa partner concentration 90 nM)
Procedure, shortened: as §1

[14] = tested on: PPARg DBDmut IVT, anti-PPARg (DBD mutation: PPARg1 K132A/R137A, NR concentration 270 nM)
Procedure, shortened: as §1

[15] = tested on: PPARg homodimer (NR concentration 180 nM)
Procedure, shortened: as §1

[16] = tested on: PXR:RXRa (NR concentration 270 nM, RXRa partner concentration 90 nM)
Procedure, shortened: as §1

[17] = tested on: PXR homodimer (NR concentration 270 nM)
Procedure, shortened: as §1

[18] = tested on: RARa:RXR (NR concentration 270 nM, RXRa partner concentration 90 nM)
Procedure, shortened: as §1

[19] = tested on: RARa homodimer (NR concentration 270 nM)
Procedure, shortened: as §1

[20] = tested on: RARb:RXRa (NR concentration 270 nM, RXRa partner concentration 90 nM)
Procedure, shortened: as §1

TTACCAAGGTGAAAGATCGTTGATGCACGCCTTG
PBM binding z-score [1]: 0.552 | PBM binding z-score [2]: 0.392 | PBM binding z-score [3]: -0.574 | PBM binding z-score [4]: 0.286 | PBM binding z-score [5]: -0.696 | PBM binding z-score [6]: 2.36 | PBM binding z-score [7]: 2.97 | PBM binding z-score [8]: 3.92 | PBM binding z-score [9]: 2.25 | PBM binding z-score [10]: 3.77 | PBM binding z-score [11]: 1.56 | PBM binding z-score [12]: 2.99 | PBM binding z-score [13]: 0.596 | PBM binding z-score [14]: 0.116 | PBM binding z-score [15]: 0.393 | PBM binding z-score [16]: 0.0637 | PBM binding z-score [17]: -0.296 | PBM binding z-score [18]: 0.393 | PBM binding z-score [19]: -0.301 | PBM binding z-score [20]: 1.23

ACTAGTTGGTCAGCTGAGGTCAGACACAATTCGG
PBM binding z-score [1]: 2.41 | PBM binding z-score [2]: 1.65 | PBM binding z-score [3]: 1.19 | PBM binding z-score [4]: 2.03 | PBM binding z-score [5]: 0.149 | PBM binding z-score [6]: 2.42 | PBM binding z-score [7]: 0.879 | PBM binding z-score [8]: 1.07 | PBM binding z-score [9]: 0.223 | PBM binding z-score [10]: 0.908 | PBM binding z-score [11]: 1.02 | PBM binding z-score [12]: 1.86 | PBM binding z-score [13]: 0.583 | PBM binding z-score [14]: 0.951 | PBM binding z-score [15]: 1.04 | PBM binding z-score [16]: 4.31 | PBM binding z-score [17]: 0.813 | PBM binding z-score [18]: 2.75 | PBM binding z-score [19]: 0.218 | PBM binding z-score [20]: 2.86

TCAAATAGGTAATACAGGTGAAAGTCGGCATCTA
PBM binding z-score [1]: 0.834 | PBM binding z-score [2]: 1.29 | PBM binding z-score [3]: 0.418 | PBM binding z-score [4]: 0.892 | PBM binding z-score [5]: 0.0118 | PBM binding z-score [6]: 2.04 | PBM binding z-score [7]: 1.14 | PBM binding z-score [8]: 2.72 | PBM binding z-score [9]: 4.16 | PBM binding z-score [10]: 3.5 | PBM binding z-score [11]: 3.6 | PBM binding z-score [12]: 2.94 | PBM binding z-score [13]: 1.25 | PBM binding z-score [14]: 1.14 | PBM binding z-score [15]: 0.815 | PBM binding z-score [16]: 0.771 | PBM binding z-score [17]: 0.46 | PBM binding z-score [18]: 0.82 | PBM binding z-score [19]: 1.66 | PBM binding z-score [20]: 0.777

GGAACGAGGGCAAATTTGATAGCATCTGTCGACG
PBM binding z-score [1]: 0.712 | PBM binding z-score [2]: 0.506 | PBM binding z-score [3]: -0.407 | PBM binding z-score [4]: 0.682 | PBM binding z-score [5]: 0.0825 | PBM binding z-score [6]: 1.51 | PBM binding z-score [7]: 1.19 | PBM binding z-score [8]: 1.13 | PBM binding z-score [9]: -0.00323 | PBM binding z-score [10]: 0.82 | PBM binding z-score [11]: 3.93 | PBM binding z-score [12]: 2.76 | PBM binding z-score [13]: 0.00863 | PBM binding z-score [14]: -0.28 | PBM binding z-score [15]: 0.201 | PBM binding z-score [16]: 0.608 | PBM binding z-score [17]: 0.0405 | PBM binding z-score [18]: 0.115 | PBM binding z-score [19]: 0.0323 | PBM binding z-score [20]: 2.19

CGTCCAAGGTCAGGGAGGTCAGTGAATGCCGAGT
PBM binding z-score [1]: 6.32 | PBM binding z-score [2]: 5.28 | PBM binding z-score [3]: 2.42 | PBM binding z-score [4]: 4.43 | PBM binding z-score [5]: 0.00503 | PBM binding z-score [6]: 5.2 | PBM binding z-score [7]: 4.29 | PBM binding z-score [8]: 4.63 | PBM binding z-score [9]: 0.9 | PBM binding z-score [10]: 3.13 | PBM binding z-score [11]: 2.94 | PBM binding z-score [12]: 3.53 | PBM binding z-score [13]: -0.257 | PBM binding z-score [14]: -1.31 | PBM binding z-score [15]: 4.71 | PBM binding z-score [16]: 6.02 | PBM binding z-score [17]: 10.3 | PBM binding z-score [18]: 5.53 | PBM binding z-score [19]: 2.15 | PBM binding z-score [20]: 5.33

AGTCAAAGTTCCGGACGAGGTAACGTAAAGCACG
PBM binding z-score [1]: -0.0931 | PBM binding z-score [2]: -0.354 | PBM binding z-score [3]: -0.166 | PBM binding z-score [4]: -0.301 | PBM binding z-score [5]: -0.695 | PBM binding z-score [6]: -0.0739 | PBM binding z-score [7]: 0.679 | PBM binding z-score [8]: 0.221 | PBM binding z-score [9]: -0.0701 | PBM binding z-score [10]: 0.189 | PBM binding z-score [11]: -0.341 | PBM binding z-score [12]: 0.284 | PBM binding z-score [13]: 0.0206 | PBM binding z-score [14]: -0.236 | PBM binding z-score [15]: -0.335 | PBM binding z-score [16]: -0.34 | PBM binding z-score [17]: -0.452 | PBM binding z-score [18]: 0.0687 | PBM binding z-score [19]: -0.122 | PBM binding z-score [20]: 0.265

GCTGCTAGGTCAACTGATGTTCAGCTAAAGCTCG
PBM binding z-score [1]: 4.01 | PBM binding z-score [2]: 2.78 | PBM binding z-score [3]: 0.062 | PBM binding z-score [4]: 1.95 | PBM binding z-score [5]: 0.048 | PBM binding z-score [6]: 3.71 | PBM binding z-score [7]: 2.89 | PBM binding z-score [8]: 3.07 | PBM binding z-score [9]: 0.613 | PBM binding z-score [10]: 1.86 | PBM binding z-score [11]: 4.93 | PBM binding z-score [12]: 4.11 | PBM binding z-score [13]: -0.364 | PBM binding z-score [14]: -1.06 | PBM binding z-score [15]: 1.1 | PBM binding z-score [16]: 1.64 | PBM binding z-score [17]: -0.723 | PBM binding z-score [18]: 2.27 | PBM binding z-score [19]: -0.512 | PBM binding z-score [20]: 4.32
